Laboratory results published in the supplement of paper PMC11732987, “Enantioselective OTUD7B fragment discovery through chemoproteomics screening and high-throughput optimisation” (Communications Chemistry, 2025).

Experiments:
Experiment in all cases: log2 ratio of Biotin-Ahx-Ub-VS probe labelling (fragment/DMSO); higher = less target engagement (more negative = stronger competition), active = hit call of the paper (q ≤ 0.05, log2 ratio ≤ -1)
Conditions in all cases: compound concentration: 200 uM; treatment time: 3 h
[1] = molecular target: T1, USP42 (UniProt Q9H9J4)
T1 sequence (whole entry): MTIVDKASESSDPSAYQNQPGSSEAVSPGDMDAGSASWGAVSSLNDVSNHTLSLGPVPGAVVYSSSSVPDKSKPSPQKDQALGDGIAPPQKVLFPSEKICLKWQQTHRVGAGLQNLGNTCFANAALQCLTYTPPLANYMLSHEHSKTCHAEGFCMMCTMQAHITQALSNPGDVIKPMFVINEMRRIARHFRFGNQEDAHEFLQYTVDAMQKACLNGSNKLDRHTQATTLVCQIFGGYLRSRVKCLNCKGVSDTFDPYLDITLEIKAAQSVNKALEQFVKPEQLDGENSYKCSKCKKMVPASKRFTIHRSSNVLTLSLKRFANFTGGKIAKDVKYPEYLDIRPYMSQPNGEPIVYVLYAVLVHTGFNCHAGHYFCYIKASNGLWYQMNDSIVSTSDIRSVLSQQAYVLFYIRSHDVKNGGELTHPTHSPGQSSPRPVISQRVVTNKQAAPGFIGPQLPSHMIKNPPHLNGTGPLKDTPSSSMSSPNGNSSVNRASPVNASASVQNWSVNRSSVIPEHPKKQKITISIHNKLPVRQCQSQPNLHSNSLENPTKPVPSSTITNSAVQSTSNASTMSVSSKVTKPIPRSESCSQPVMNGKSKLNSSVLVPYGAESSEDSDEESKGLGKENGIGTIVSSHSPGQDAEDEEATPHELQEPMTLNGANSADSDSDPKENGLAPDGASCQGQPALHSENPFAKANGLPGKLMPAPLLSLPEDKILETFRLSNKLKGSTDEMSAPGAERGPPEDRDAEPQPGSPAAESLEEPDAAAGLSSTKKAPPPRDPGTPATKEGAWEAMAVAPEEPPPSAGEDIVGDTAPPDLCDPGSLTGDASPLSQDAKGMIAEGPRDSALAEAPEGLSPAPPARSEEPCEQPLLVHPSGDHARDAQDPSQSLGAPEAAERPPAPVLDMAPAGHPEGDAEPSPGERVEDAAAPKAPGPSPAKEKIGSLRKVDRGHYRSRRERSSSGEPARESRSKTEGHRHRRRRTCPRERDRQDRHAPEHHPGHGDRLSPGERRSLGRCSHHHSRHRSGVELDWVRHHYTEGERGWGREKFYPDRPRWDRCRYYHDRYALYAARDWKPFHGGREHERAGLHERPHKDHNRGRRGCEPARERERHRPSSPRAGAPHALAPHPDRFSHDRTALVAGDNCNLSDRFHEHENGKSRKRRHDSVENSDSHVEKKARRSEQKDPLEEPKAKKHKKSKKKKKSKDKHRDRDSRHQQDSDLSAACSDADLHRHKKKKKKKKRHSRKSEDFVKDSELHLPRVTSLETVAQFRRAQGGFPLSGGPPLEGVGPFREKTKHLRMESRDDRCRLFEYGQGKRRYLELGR
Summary of the method: (§1)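 Using Biotin-Ahx-Ub-VS at 0.5 µM final for 1 h, DUBs were labelled in HEK293T lysate (495 µg per sample) that had first been treated in triplicate with fragment at 200 µM or vehicle for 3 h. NeutrAvidin enrichment, LysC and trypsin digestion and diaPASEF LC-MS/MS followed. Spectronaut label-free quantities were global-median-normalised. Values are average log2 fragment/vehicle ratios by unpaired t-test, using proteins with ≥2 unique peptides.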

[2] = molecular target: USP46 (UniProt P62068)
USP46, sequence (P62068 whole entry): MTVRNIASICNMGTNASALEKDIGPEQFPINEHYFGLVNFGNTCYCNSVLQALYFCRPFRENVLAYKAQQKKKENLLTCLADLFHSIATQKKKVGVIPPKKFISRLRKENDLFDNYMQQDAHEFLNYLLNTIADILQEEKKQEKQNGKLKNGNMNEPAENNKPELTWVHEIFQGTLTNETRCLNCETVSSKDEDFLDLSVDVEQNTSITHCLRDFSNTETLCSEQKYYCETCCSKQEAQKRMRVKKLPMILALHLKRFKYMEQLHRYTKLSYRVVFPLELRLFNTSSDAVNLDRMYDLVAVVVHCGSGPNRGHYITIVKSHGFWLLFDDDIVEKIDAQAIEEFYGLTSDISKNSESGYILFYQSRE
Summary of the method: as §1

[3] = molecular target: T2, USP47 (UniProt Q96K76)
T2 sequence (whole entry): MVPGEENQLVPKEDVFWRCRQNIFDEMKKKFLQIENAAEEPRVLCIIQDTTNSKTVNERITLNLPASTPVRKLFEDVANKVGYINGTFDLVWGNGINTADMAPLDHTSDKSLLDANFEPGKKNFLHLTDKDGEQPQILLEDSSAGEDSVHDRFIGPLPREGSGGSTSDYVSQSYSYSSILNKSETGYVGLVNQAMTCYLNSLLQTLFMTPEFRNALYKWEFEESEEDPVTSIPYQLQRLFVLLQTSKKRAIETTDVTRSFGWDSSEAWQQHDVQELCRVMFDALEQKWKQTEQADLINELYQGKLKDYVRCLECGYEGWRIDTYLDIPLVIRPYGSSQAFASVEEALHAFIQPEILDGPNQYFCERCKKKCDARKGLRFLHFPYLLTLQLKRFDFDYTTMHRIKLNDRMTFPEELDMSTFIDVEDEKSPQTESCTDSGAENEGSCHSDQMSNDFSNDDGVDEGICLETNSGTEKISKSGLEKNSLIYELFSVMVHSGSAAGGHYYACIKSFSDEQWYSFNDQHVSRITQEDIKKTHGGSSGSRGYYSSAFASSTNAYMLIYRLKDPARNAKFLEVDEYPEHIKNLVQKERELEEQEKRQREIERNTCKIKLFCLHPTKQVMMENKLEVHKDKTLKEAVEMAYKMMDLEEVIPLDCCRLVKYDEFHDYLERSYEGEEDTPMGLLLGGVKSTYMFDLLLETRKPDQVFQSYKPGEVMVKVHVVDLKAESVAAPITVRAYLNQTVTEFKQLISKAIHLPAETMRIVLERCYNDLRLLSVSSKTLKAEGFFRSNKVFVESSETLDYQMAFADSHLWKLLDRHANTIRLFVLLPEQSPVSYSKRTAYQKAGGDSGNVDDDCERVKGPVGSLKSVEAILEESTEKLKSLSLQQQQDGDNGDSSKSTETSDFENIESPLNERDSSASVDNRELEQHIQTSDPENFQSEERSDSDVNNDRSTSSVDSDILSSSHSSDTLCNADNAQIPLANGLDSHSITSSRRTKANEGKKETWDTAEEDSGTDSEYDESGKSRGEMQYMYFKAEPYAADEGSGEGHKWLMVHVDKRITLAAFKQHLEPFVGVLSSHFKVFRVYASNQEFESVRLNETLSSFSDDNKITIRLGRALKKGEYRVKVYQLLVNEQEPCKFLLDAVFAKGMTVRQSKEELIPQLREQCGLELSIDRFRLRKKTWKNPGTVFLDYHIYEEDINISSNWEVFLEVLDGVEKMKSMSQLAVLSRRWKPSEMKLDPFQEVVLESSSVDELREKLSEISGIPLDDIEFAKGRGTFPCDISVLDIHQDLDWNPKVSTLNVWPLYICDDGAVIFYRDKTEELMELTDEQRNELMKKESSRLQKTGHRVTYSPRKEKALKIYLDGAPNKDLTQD
Summary of the method: as §1

[4] = molecular target: T3, USP48 (UniProt Q86UV5)
T3 sequence (whole entry): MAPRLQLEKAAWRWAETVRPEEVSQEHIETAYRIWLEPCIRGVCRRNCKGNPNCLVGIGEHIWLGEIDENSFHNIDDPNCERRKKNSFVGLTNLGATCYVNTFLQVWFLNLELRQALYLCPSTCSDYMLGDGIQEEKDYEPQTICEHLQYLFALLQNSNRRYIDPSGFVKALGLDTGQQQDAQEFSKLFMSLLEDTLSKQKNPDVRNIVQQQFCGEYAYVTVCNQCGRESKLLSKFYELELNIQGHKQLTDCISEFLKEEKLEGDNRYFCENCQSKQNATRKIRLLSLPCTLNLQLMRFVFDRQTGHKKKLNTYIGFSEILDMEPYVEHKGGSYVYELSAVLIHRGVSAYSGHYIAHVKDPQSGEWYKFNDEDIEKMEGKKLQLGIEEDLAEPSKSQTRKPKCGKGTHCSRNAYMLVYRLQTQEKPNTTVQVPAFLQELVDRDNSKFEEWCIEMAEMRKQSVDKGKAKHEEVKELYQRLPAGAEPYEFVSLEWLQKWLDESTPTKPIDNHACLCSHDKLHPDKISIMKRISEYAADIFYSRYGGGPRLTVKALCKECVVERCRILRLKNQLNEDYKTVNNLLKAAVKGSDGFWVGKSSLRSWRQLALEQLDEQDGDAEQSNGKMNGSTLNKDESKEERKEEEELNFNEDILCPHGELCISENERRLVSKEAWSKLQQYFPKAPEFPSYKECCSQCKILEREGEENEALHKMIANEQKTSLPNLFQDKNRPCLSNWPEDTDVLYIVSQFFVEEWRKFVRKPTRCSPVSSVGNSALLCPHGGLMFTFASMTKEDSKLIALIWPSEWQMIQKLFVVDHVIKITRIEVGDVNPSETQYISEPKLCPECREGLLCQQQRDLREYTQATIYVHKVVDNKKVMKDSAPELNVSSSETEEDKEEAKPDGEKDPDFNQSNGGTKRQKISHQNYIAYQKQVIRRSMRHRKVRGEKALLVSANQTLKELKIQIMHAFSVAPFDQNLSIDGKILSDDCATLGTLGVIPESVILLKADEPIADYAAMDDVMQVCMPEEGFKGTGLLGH
Summary of the method: as §1

[5] = molecular target: T4, USP5 (UniProt P45974)
T4 sequence (whole entry): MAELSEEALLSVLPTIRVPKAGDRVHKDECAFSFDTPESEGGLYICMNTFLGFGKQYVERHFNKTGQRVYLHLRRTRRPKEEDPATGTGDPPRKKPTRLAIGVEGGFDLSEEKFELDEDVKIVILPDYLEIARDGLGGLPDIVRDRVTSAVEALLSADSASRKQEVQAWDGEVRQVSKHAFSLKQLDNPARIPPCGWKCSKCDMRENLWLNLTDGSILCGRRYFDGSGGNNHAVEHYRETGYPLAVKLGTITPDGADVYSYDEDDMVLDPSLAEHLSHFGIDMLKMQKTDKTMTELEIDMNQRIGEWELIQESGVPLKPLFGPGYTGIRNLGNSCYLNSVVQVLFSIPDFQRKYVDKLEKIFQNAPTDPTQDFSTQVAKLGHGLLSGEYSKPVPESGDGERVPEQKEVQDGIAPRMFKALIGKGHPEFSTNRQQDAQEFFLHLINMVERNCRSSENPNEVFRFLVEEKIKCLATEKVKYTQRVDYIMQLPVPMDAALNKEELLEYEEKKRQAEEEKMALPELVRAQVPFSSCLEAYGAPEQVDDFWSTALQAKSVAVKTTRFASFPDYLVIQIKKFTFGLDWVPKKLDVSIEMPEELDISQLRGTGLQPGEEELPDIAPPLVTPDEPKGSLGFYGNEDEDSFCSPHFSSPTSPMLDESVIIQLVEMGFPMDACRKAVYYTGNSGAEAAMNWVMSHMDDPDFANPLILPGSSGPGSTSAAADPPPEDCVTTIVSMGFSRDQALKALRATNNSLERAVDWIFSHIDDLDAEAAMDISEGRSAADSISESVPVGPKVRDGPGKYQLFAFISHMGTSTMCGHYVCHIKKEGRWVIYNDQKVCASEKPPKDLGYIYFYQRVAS
Summary of the method: as §1

[6] = molecular target: USP54 (UniProt Q70EL1)
USP54, sequence (Q70EL1 whole entry): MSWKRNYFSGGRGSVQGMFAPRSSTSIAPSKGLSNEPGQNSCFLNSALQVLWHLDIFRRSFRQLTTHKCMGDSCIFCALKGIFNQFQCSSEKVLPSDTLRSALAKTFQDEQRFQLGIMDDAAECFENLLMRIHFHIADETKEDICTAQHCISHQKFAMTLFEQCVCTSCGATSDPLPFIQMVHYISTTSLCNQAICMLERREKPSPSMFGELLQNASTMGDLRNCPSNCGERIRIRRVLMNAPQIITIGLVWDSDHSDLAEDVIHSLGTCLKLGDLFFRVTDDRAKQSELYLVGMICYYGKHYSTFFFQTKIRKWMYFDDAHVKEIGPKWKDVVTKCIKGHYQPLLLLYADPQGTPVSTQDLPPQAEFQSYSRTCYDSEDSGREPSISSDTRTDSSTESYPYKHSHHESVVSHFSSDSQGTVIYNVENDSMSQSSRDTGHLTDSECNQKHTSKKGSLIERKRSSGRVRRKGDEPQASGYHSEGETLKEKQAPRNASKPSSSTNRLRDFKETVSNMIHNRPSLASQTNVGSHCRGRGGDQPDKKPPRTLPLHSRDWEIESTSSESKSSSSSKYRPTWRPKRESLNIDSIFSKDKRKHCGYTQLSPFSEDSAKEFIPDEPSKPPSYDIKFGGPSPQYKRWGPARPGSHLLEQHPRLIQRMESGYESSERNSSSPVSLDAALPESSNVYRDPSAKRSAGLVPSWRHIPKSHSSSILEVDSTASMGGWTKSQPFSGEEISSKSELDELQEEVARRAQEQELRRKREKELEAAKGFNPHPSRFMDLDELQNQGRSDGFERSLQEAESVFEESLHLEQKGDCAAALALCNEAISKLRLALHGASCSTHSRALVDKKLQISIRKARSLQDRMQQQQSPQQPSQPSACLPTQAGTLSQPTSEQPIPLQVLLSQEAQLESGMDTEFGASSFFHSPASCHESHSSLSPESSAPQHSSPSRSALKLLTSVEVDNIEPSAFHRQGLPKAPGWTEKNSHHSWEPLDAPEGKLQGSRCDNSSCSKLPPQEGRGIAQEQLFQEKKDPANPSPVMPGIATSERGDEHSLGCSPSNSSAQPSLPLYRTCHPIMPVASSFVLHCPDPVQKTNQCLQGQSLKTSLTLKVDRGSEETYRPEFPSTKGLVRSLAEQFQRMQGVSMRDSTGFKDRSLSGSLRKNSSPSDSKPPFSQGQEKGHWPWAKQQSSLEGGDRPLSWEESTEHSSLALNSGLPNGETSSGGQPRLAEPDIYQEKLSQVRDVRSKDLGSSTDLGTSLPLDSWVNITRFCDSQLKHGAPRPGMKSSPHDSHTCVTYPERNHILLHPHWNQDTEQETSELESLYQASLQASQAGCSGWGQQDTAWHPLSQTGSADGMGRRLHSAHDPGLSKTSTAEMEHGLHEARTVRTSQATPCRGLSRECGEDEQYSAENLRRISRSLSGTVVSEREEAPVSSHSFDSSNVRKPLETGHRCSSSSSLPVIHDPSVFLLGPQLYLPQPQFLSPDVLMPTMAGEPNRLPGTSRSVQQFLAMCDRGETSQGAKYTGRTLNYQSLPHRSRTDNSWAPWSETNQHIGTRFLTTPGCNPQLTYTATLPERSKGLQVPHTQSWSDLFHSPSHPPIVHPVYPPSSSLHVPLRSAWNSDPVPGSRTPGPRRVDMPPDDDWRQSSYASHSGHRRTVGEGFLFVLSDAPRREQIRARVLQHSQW
Summary of the method: as §1

[7] = molecular target: USP7 (UniProt Q93009)
USP7, sequence (Q93009 whole entry, looked up): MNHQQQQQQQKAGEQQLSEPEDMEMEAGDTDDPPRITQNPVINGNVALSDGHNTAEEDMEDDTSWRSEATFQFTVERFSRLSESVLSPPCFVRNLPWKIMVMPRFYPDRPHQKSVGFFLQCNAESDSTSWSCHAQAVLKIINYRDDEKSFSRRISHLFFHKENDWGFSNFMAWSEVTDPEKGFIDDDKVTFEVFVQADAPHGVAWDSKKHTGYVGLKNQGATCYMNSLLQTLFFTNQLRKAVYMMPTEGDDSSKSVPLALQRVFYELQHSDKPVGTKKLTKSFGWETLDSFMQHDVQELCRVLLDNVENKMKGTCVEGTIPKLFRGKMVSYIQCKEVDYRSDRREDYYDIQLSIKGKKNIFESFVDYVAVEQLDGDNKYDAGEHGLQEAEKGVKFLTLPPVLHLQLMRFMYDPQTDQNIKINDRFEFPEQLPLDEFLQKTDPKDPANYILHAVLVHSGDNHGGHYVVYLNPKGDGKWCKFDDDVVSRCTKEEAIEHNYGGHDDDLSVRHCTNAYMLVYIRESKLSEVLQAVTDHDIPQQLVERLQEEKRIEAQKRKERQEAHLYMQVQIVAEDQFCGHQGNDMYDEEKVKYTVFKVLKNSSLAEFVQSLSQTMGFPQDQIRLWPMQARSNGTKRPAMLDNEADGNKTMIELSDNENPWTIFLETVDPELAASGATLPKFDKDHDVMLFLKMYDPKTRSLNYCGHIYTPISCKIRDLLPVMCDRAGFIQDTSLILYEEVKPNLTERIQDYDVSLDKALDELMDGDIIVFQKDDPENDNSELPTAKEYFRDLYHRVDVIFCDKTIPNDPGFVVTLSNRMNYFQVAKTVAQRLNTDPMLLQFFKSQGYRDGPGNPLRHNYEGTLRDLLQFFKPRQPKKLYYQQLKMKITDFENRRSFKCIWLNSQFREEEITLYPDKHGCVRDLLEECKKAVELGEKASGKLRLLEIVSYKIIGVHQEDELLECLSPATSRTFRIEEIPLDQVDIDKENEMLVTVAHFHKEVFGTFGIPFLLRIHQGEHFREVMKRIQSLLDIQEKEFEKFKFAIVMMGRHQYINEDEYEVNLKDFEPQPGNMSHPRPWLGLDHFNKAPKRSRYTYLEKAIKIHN
Summary of the method: as §1

[8] = molecular target: T5, USP8 (UniProt P40818)
T5 sequence (whole entry): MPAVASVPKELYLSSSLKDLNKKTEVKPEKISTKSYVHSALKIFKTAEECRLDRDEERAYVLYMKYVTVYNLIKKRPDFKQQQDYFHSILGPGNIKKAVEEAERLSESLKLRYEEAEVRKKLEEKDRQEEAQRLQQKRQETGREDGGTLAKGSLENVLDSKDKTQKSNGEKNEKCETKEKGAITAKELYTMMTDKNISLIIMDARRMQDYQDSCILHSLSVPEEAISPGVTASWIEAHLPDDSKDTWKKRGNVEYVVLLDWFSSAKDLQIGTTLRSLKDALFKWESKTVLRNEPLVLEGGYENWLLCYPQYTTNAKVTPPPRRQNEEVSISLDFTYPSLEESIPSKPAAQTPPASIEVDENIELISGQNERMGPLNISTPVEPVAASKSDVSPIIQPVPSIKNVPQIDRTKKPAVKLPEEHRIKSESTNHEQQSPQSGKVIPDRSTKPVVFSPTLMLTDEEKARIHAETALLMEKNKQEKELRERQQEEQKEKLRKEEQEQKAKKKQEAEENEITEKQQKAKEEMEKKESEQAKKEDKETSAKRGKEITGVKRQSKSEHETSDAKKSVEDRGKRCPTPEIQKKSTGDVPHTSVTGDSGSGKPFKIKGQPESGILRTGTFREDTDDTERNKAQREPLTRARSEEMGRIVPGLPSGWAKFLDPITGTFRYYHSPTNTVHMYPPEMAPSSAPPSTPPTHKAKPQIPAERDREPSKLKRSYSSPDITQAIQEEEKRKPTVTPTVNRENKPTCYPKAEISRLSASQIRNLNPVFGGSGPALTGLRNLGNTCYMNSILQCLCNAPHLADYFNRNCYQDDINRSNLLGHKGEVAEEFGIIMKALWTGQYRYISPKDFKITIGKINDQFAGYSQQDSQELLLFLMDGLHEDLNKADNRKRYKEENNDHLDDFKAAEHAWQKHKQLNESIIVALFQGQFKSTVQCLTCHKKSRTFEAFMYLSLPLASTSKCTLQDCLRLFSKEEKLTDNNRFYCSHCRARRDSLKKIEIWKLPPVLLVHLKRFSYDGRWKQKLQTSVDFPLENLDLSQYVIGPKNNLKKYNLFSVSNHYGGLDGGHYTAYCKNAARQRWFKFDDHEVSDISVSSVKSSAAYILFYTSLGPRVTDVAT
Summary of the method: as §1

Measured: log2 ratio of Biotin-Ahx-Ub-VS probe labelling

Cc1nnc(C(NC(=O)CCl)c2ccccc2)n1C (stereo not drawn)
inactive: [1] 0.478 | [2] 0.418 | [3] 0.26 | [4] 0.313 | [5] 0.627 | [6] 0.407 | [7] 0.438 | [8] 0.467
